RAM inhibit = blocks the yeast RAM network | 190,000 tested, 1.8% active | S. cerevisiae dse1pr::URA3 reporter, 5-FOA growth OD615, 2 d; analog-sensitive cbk1-as2 kinase mutant strain | inhibition, % at 50 µM | AID 868;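 active = inhibition above a set limit, 3 SD over mean compound inhibition, cut at about 8.4% in these data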;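 note: inhibition rescues growth on 5-FOA so higher OD means more RAM inhibition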
SKN-1 inh = blocks SKN-1 activity in C. elegans | C. elegans VP596 Pgst-4::GFP/RFP ratio, acrylamide-induced, 24 h | inhibition, % at 21.8 µM | 360,000 tested, 0.49% active | AID 624304;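 active = interference check ratio from 0.5 to 1.5 plus GFP to RFP signal ratio inhibition reaching or exceeding a fixed threshold, cut at about 30% in these data, passing the limit was not always enough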
PG9 Ab binder = small molecules binding HIV-1 gp120 antibody PG9; 360,000 tested, 0.43% active; inhibition, % at 6.7 µM; TR-FRET gp120-PG9 antibody binding; in the data active = inhibition above about 8.5%
Rev-erbA mod = modulates human Rev-erb alpha binding to DNA; activity, % at 10 µM; Rev-erbα–FITC-DNA binding, fluorescence polarization, 90 min; 370,000 tested, 0.79% active; AID 1259318;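 active = activity above about 14%, limit read from the data; passing the limit was not always enough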
PGE2 EP2 inh = EP2 receptor (human) inhibition. P43116. C6 glioma cells expressing human EP2, cAMP TR-FRET; cells stimulated with saturating PGE2. inhibition, % at 25 µM. 260,000 tested, 0.52% active;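 active = percent inhibition above 40 after rounding to a whole number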;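 note: rat C6 glioma host cells with rolipram phosphodiesterase inhibitor present; the protocol text gives 20 µM as final concentration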
Target sequence (P43116 whole entry, looked up): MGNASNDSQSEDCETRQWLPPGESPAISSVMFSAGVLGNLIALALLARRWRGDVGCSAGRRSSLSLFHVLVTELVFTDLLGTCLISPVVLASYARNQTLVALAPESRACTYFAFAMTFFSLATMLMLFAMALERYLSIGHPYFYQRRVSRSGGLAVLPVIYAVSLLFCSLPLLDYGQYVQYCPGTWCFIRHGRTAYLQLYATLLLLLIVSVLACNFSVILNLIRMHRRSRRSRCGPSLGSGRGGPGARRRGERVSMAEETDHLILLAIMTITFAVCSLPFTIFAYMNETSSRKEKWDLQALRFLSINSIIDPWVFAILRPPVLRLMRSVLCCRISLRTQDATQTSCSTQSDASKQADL
EP2 modulator = modulators of human EP2 prostaglandin E2 receptor | P43116 | EP2-expressing cells, cAMP HTRF FRET, PGE2 co-stimulation | induction, % at 25 µM | 260,000 tested, 0.83% active;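 active = compounds whose cAMP rise, as percent of the full-agonist control response, exceeds 60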;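 note: rat C6 glioma line stably carrying human EP2 under a CMV promoter; the protocol text gives 20 µM as final concentration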
NR1D1 mod conf = confirmation of modulators of human Rev-erb alpha DNA binding | shares compounds with Rev-erbA mod | Rev-erb alpha FITC-DNA binding, fluorescence polarization, 90 min | activation, % at 25 µM | 3,000 tested, 61% active | AID 1259319;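 active = activation at or above a set limit, or at least 3 SD above the negative control mean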
RORg DNA counter = counter-screen for Rev-erb alpha modulators: RORgamma DNA binding; shares compounds with Rev-erbA mod; purified RORgamma protein-FITC-DNA binding, fluorescence polarization; 910 tested, 8% active; IC50, µM;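 active = Compounds whose fitted half-maximal concentration for disrupting protein-DNA binding is below 10 micromolar; the record names Rev-erb in its text, so the target is in doubt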
A number is an active result. The list is not random: actives were taken first. Their share in the collection is about 2.9%.

What do the screens show for `COc1ccc(C(=O)Nc2nnc(-c3ccc(F)cc3)s2)c(OC)c1`?
SKN-1 inh: inactive; PG9 Ab binder: inactive; Rev-erbA mod: 25; NR1D1 mod conf: inactive

How did O=S(=O)(c1cccc2ccccc12)N1CCCCC1 do in these assays?
SKN-1 inh: inactive; PG9 Ab binder: inactive; Rev-erbA mod: inactive

How did Cc1ccc(OCCCC(=O)Nc2nnc(C3CCCCC3)s2)cc1 do in these assays?
PGE2 EP2 inh: inactive; EP2 modulator: inactive

How did COc1ccccc1NC(=O)c1oc2ccccc2c1NC(=O)c1cc(OC)c(OC)c(OC)c1 do in these assays?
SKN-1 inh: inactive; PG9 Ab binder: inactive; Rev-erbA mod: 100.0; NR1D1 mod conf: 69.3; RORg DNA counter: inactive

What do the screens show for `Cc1ccccc1-n1c(SCC(=O)c2c(N)n(C)c(=O)n(C)c2=O)nnc1-c1cccnc1`?
RAM inhibit: inactive; SKN-1 inh: inactive; PG9 Ab binder: inactive; Rev-erbA mod: inactive; PGE2 EP2 inh: inactive; EP2 modulator: inactive

How did CN1C(=O)N(C)c2ccc(Br)c3cccc1c23 do in these assays?
SKN-1 inh: inactive; PG9 Ab binder: inactive; Rev-erbA mod: 89.0; NR1D1 mod conf: 81.0; RORg DNA counter: inactive

How did Cc1cc(-c2cc(N)c(=O)n(CC(=O)NC3CCC(C)CC3)n2)c(C)o1 (stereo not drawn) do in these assays?
PGE2 EP2 inh: inactive; EP2 modulator: inactive

What do the screens show for `Cc1ccc2cc(CN(Cc3cccs3)C(=O)c3cccs3)c3nnnn3c2c1`?
PGE2 EP2 inh: inactive; EP2 modulator: inactive

How did CCCNC(=O)C[C@H]1CC[C@H]2[C@@H](COc3ccc(NC(=O)Nc4ccc(C#N)cc4)cc3C(=O)N2C)O1 do in these assays?
Rev-erbA mod: 35.6; NR1D1 mod conf: 18.8

What do the screens show for `O[C@H]1C[C@H](c2ccccc2)N(Cc2cccs2)C[C@@H]1n1cc(C2CC2)nn1`?
SKN-1 inh: inactive; PG9 Ab binder: inactive; Rev-erbA mod: 18; NR1D1 mod conf: inactive

What do the screens show for `Cn1cc(C(=O)NCc2cccs2)c(=O)c2cc(S(=O)(=O)N3CCCC3)ccc21`?
RAM inhibit: inactive; SKN-1 inh: inactive; PG9 Ab binder: inactive; Rev-erbA mod: 28; PGE2 EP2 inh: inactive; EP2 modulator: inactive; NR1D1 mod conf: 25

Results for Fc1ccc(Cn2nnnc2CN2CCC(n3cnc4cccnc43)CC2)cc1 ?
PGE2 EP2 inh: inactive; EP2 modulator: inactive

How did Cc1ccc(NC(=O)C2=CC=CN3CCS(=O)(=O)N=C23)cc1 do in these assays?
SKN-1 inh: inactive; PG9 Ab binder: inactive; Rev-erbA mod: inactive

Results for O=C(NC1CCCN(c2ccc(C(F)(F)F)cn2)C1)c1cc(Cl)ccc1F (stereo not drawn) ?
SKN-1 inh: inactive; PG9 Ab binder: inactive; Rev-erbA mod: 19.9; NR1D1 mod conf: inactive

Results for COc1ccccc1N(C(=O)c1snc(C(N)=O)c1N)C(C(=O)NC1CCCC1)c1ccc(N(C)C)cc1 (stereo not drawn) ?
SKN-1 inh: inactive; PG9 Ab binder: inactive; Rev-erbA mod: 36; NR1D1 mod conf: inactive

What do the screens show for `COc1ccc(CCn2c(O)c(C=Nc3cccc(F)c3)c(=O)[nH]c2=O)cc1OC`?
SKN-1 inh: inactive; PG9 Ab binder: inactive; Rev-erbA mod: 38; PGE2 EP2 inh: inactive; EP2 modulator: inactive; NR1D1 mod conf: inactive

How did CC(=O)Nc1ccc(Nc2c3c4c(cccc4n(C)c2=O)C(=O)c2ccccc2-3)cc1 do in these assays?
RAM inhibit: inactive; SKN-1 inh: inactive; PG9 Ab binder: inactive; Rev-erbA mod: 33; PGE2 EP2 inh: inactive; EP2 modulator: inactive; NR1D1 mod conf: 31; RORg DNA counter: inactive

Results for CC(=O)N1c2ccccc2S(=O)(=O)c2c1ccc1ccccc21 ?
SKN-1 inh: inactive; PG9 Ab binder: inactive; Rev-erbA mod: 23; NR1D1 mod conf: inactive

What do the screens show for `COc1ccc(C2Nc3ccccc3C(=O)N2c2ccc(F)cc2)cc1CSc1ccccn1` (stereo not drawn)?
RAM inhibit: inactive; SKN-1 inh: inactive; PG9 Ab binder: inactive; Rev-erbA mod: 30; PGE2 EP2 inh: inactive; EP2 modulator: inactive; NR1D1 mod conf: inactive

What do the screens show for `O=C(CSc1nc2ccccc2c(=O)n1-c1ccc(F)cc1)Nc1ccc(Cl)c(S(=O)(=O)N2CCOCC2)c1`?
RAM inhibit: inactive; SKN-1 inh: inactive; PG9 Ab binder: inactive; Rev-erbA mod: 63.0; PGE2 EP2 inh: inactive; EP2 modulator: inactive; NR1D1 mod conf: 33.2; RORg DNA counter: inactive

Results for O=C1CC(c2ccccc2)Cc2nc(N3CCc4ccccc43)ncc21 (stereo not drawn) ?
SKN-1 inh: inactive; PG9 Ab binder: inactive; Rev-erbA mod: 30; PGE2 EP2 inh: inactive; NR1D1 mod conf: 23

Results for Cc1cc(=O)oc2cc(OCC3CC(c4ccc(Br)cc4)=NO3)ccc12 (stereo not drawn) ?
RAM inhibit: inactive; SKN-1 inh: inactive; PG9 Ab binder: inactive; Rev-erbA mod: 55; PGE2 EP2 inh: inactive; EP2 modulator: inactive; NR1D1 mod conf: 46; RORg DNA counter: 2.1

Results for CC(=O)Oc1c(/C=C(\C#N)C(N)=O)[nH]c2ccccc12 ?
RAM inhibit: inactive; SKN-1 inh: inactive; PG9 Ab binder: inactive; Rev-erbA mod: 55; PGE2 EP2 inh: 95; EP2 modulator: inactive; NR1D1 mod conf: 66; RORg DNA counter: inactive

Results for COc1ccc2nc(CN3CCc4c(nc(N5CCC(C)CC5)[nH]c4=O)C3)ccc2c1 ?
EP2 modulator: inactive

How did Cc1ccc2[nH]c(=O)c(CN(Cc3ccco3)C(=O)NC3CCCCC3)cc2c1 do in these assays?
PGE2 EP2 inh: inactive; EP2 modulator: inactive

Results for CC(=O)CCc1oc2ccc(C)cc2c1Cc1ccccc1 ?
SKN-1 inh: inactive; PG9 Ab binder: inactive; Rev-erbA mod: inactive

How did COc1cc2c3c(c1)/C(=C1/SC(NC(C)=O)=NC1=O)C(=O)N3C(C)(C)C=C2C do in these assays?
RAM inhibit: inactive; SKN-1 inh: inactive; PG9 Ab binder: inactive; Rev-erbA mod: inactive; PGE2 EP2 inh: inactive; EP2 modulator: inactive

Results for COc1ccccc1C(=O)Nc1nnc(S(=O)(=O)N2CCN(c3ccc(F)cc3)CC2)s1 ?
SKN-1 inh: inactive; PG9 Ab binder: inactive; Rev-erbA mod: 18; NR1D1 mod conf: inactive

What do the screens show for `O=C(NCCN1CCOCC1)C1CC(c2c(F)cccc2Cl)=NO1` (stereo not drawn)?
PGE2 EP2 inh: inactive; EP2 modulator: inactive

Results for N#Cc1c(SCC(N)=O)nc2c(c1-c1ccc(O)cc1)CCCC2 ?
RAM inhibit: inactive; SKN-1 inh: inactive; PG9 Ab binder: inactive; Rev-erbA mod: inactive; PGE2 EP2 inh: inactive; EP2 modulator: inactive

What do the screens show for `CC(C)Cn1c(=O)c(C(=O)Nc2ccccc2S(N)(=O)=O)c(O)c2ccccc21`?
RAM inhibit: inactive; SKN-1 inh: inactive; PG9 Ab binder: inactive; Rev-erbA mod: 56; PGE2 EP2 inh: inactive; EP2 modulator: inactive; NR1D1 mod conf: 29

Results for CCOc1ccc(C(=O)Nc2nnc(C(CC)CC)s2)cc1 ?
PGE2 EP2 inh: inactive; EP2 modulator: inactive

Screening results deposited in PubChem by several laboratories.
